These results are taken from the supplement of paper PMC10338343.

Assay [1] deals with MILI (PIWIL2) piRISC loaded with L1MC piRNA (26 nt). Put plainly: pre-steady-state target cleavage rate (min^-1); guide: L1MC piRNA 5'p-UAACUAAAUACUAUGCAAGCUGUAGG; higher = faster piRNA-guided slicing of the target. Put shortly: (§1)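 Cleave-'n-Seq used a transcribed, DNA-blocked target RNA library at 0.1 nM and active affinity-purified piRISC with one synthetic guide at 1 nM, with or without 500 nM GTSF1 partner protein, in HEPES–potassium acetate buffer at 33 °C for 0–8 or 0–960 min. Uncleaved targets were sequenced and normalised to depth and to weakly complementary targets, and three trials were pooled with k3 capped at 0.0001 min^-1. The pre-steady-state cleavage rate was estimated by a burst-and-steady-state fit.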

Assay [2] deals with EfPiwi piRISC loaded with L1MC piRNA (26 nt). Put plainly: pre-steady-state target cleavage rate (min^-1); auxiliary factor: 500 nM Ephydatia muelleri Gtsf1; guide: L1MC piRNA 5'p-UAACUAAAUACUAUGCAAGCUGUAGG; MIWI and MILI are mouse PIWI proteins and EfPiwi is from a freshwater sponge; tags in brackets are library labels; higher = faster piRNA-guided slicing of the target. Put shortly: as §1
[3] abbreviates: auxiliary factor: 500 nM mouse GTSF1.
Where [4] appears, read: auxiliary factor: none (no GTSF1).

± gives the standard deviation.

As for UCCUGGAUGUGCUUGGAUAGUUUUUAGUUA, the “pre-steady-state target cleavage rate” value in assay [1] (setting [3]) amounted to 0.00761 ± 0.0046; in assay [1] (setting [4]), 0.00414 ± 0.0024.

For the sequence UCCUGGAUGUCCUUGCAUAGUAUUUAUUUA, the “pre-steady-state target cleavage rate” value in assay [1] (setting [3]) worked out at 0.0674 ± 0.018; in assay [1] (setting [4]) it was 0.00292 ± 0.0029.

UCCUGGAUGAGCUUGCAUAGUGUUUAGUUA: the “pre-steady-state target cleavage rate” value was 0.117 ± 0.016 in assay [1] (setting [3]) and 0.00732 ± 0.0031 in assay [1] (setting [4]).

On to UCCUGGAUGUCGAUCGCAUAGUAUUUAGUUA, for which the “pre-steady-state target cleavage rate” value is 0.0384 ± 0.0094 in assay [1] (setting [3]) and 0.00367 ± 0.0026 in assay [1] (setting [4]).

On to UCCUGGAUGUGCAUGCAUAGUUUUUAGUUA, for which the “pre-steady-state target cleavage rate” value was found to be 0.01 ± 0.0069 in assay [1] (setting [3]) and 0.00641 ± 0.003 in assay [1] (setting [4]).

On to UCCUGGAUGUGGAAGCAUAGUAUUUAGUUA, for which the “pre-steady-state target cleavage rate” value in assay [1] (setting [3]) was found to be 0.026 ± 0.0048; in assay [1] (setting [4]) it was 0.00344 ± 0.0029.

On to UCCUGGAUGUGCAUGCAAAGUAUUUAGUUA, for which the “pre-steady-state target cleavage rate” value stood at 0.0175 ± 0.0048 in assay [1] (setting [3]) and 0.00933 ± 0.0024 in assay [1] (setting [4]).

On to UCCUGGAUGACCUUGCUUAGUAUUUAGUUA, for which the “pre-steady-state target cleavage rate” value in assay [1] (setting [3]) came out at 0.114 ± 0.019; in assay [1] (setting [4]) it was 0.00599 ± 0.0028.

With UCCUGGAUGAGGUUGCAUAGUUUUUAGUUA, the “pre-steady-state target cleavage rate” value in assay [1] (setting [3]) came out at 0.00694 ± 0.0049; in assay [1] (setting [4]), 0.00583 ± 0.0024.

Turning to UCCUGGAUCCGCUUGCAUAGUAUUUAGUUA, the “pre-steady-state target cleavage rate” value in assay [1] (setting [3]) worked out at 0.297 ± 0.019; in assay [1] (setting [4]) it was 0.00868 ± 0.0026; in assay [2], 0.146 ± 0.029.

In the case of UCCUGGAACAGCUUGCACAGUAUUUAGUUA, the “pre-steady-state target cleavage rate” value turned out to be 0.169 ± 0.014 in assay [1] (setting [3]), 0.0128 ± 0.003 in assay [1] (setting [4]) and 0.0589 ± 0.015 in assay [2].

For the sequence UCCUGGAUCAGCUUGCAUAGUAUUUGAGUUA, the results for the “pre-steady-state target cleavage rate” value in assay [1] (setting [3]), in assay [1] (setting [4]) and in assay [2] were 0.222 ± 0.036, 0.00502 ± 0.0022 and 0.00696 ± 0.0028, respectively.

On to UCCUGGUUCAGCUUGCAUACUAUUUAGUUA, for which the entries for the “pre-steady-state target cleavage rate” value in assay [1] (setting [3]), in assay [1] (setting [4]) and in assay [2] were 0.0631 ± 0.011, 0.00505 ± 0.0024 and 0.00751 ± 0.0031, respectively.

Consider UCCUGCUAUAGCUUGCAUAGUAUUUAGUUA, for which the results for the “pre-steady-state target cleavage rate” value in assay [1] (setting [3]), in assay [1] (setting [4]) and in assay [2] were 0.221 ± 0.017, 0.00678 ± 0.0018 and 0.014 ± 0.0046, respectively.

With UCCUGCUACAGGAAGCAUAGUAUUUAGUAA, the “pre-steady-state target cleavage rate” value in assay [1] (setting [3]) came to 0.254 ± 0.024; in assay [1] (setting [4]), 0.00762 ± 0.0022; in assay [2], 0.00302 ± 0.0027.

Take UCCUGGAAGAGCUUGCAUAGUAUUUAGUUA: the “pre-steady-state target cleavage rate” value in assay [1] (setting [3]) was 0.223 ± 0.014; in assay [1] (setting [4]) it was 0.0115 ± 0.0029; in assay [2] it was 0.0725 ± 0.016.

As to UCCUGGAUCAGCUUGCAUAGUAUUUAGUAA, the “pre-steady-state target cleavage rate” value was found to be 0.24 ± 0.016 in assay [1] (setting [3]), 0.00751 ± 0.0025 in assay [1] (setting [4]) and 0.00774 ± 0.0024 in assay [2].

UCCUGGUACACCUUGCAUAGUAUUUAGUUA: the “pre-steady-state target cleavage rate” value stood at 0.147 ± 0.026 in assay [1] (setting [3]), 0.00607 ± 0.0034 in assay [1] (setting [4]) and 0.00345 ± 0.0027 in assay [2].

Take UCCUGGAUGUGCUUGCAUAGUAUUUGGUUA: the “pre-steady-state target cleavage rate” value in assay [1] (setting [3]) came out at 0.131 ± 0.013; in assay [1] (setting [4]), 0.01 ± 0.0034; in assay [2], 0.00579 ± 0.003.

UCCUCGUACAGCUUGCAUAGUAUUUAGUUA: the entries for the “pre-steady-state target cleavage rate” value in assay [1] (setting [3]), in assay [1] (setting [4]) and in assay [2] were 0.32 ± 0.015, 0.0108 ± 0.0022 and 0.163 ± 0.036, respectively.

Take UCCUCCUACAGCUUGCAUAGUAUCUAGUUA: the “pre-steady-state target cleavage rate” value in assay [1] (setting [3]) came to 0.176 ± 0.02; in assay [1] (setting [4]) it was 0.00564 ± 0.0022; in assay [2], 0.00718 ± 0.0032.

As to UCCUCCUACCGCUUGCAUAGUAUUUAGUUA, the “pre-steady-state target cleavage rate” value in assay [1] (setting [3]) is 0.305 ± 0.015; in assay [1] (setting [4]), 0.0125 ± 0.003; in assay [2], 0.0865 ± 0.023.

On to UCCUGGAUCAGGUUGCAUAGUAUAUAGUUA, for which the “pre-steady-state target cleavage rate” value in assay [1] (setting [3]) amounted to 0.197 ± 0.017; in assay [1] (setting [4]), 0.00574 ± 0.0022; in assay [2], 0.00644 ± 0.0033.
